Reference: the supplement of paper PMC3334620
Whole data set: some 33,000 sequences, median “E-score (-0.5 to 0.5)” near -0.016, cut for the highest 2% near 0.3. This excerpt belongs to a sample that is enriched for the highest values.

target: T1, Yer184c (UniProt P39961); assay: PBM E-score (8-mer binding enrichment) (E-score (-0.5 to 0.5)); higher = stronger / more preferred TF binding; conditions: protein concentration: 100 nM; construct: GST-full length
T1 sequence: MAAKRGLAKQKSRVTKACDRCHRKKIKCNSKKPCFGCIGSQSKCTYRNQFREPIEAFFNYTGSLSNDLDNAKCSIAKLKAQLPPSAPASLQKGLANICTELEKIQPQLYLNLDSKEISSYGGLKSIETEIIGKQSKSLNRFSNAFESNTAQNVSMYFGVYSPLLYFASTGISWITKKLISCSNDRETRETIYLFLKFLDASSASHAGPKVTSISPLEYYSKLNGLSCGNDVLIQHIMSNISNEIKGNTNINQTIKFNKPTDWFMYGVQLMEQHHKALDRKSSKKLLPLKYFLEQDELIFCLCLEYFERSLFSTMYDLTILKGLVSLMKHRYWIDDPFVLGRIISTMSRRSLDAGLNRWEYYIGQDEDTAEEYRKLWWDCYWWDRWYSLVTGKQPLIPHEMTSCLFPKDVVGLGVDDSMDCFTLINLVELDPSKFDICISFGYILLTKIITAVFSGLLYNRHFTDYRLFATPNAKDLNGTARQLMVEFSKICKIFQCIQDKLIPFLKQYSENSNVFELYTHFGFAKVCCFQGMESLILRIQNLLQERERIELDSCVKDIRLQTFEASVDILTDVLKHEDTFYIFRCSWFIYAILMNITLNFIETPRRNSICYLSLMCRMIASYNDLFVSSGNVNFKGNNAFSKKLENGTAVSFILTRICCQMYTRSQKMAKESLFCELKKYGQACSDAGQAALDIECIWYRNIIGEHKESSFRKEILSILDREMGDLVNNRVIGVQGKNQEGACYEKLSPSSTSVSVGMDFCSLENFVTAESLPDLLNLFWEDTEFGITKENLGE
Method in brief: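 Universal all-10-mer Agilent arrays, fresh or stripped once, were converted to double-stranded form by primer extension. GST-tagged yeast transcription factors from PURExpress in vitro transcription/translation, full-length or DNA-binding domain only, were applied at about 100-200 nM and detected with fluorescent anti-GST. After masliner normalisation, the Universal PBM Analysis Suite scored each ungapped eight-base word together with its reverse complement by E-score.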

Sequence	PBM E-score
AAGCCGTA	0.224
GTCTCCGA	0.243
AGAACAAT	0.174
TCAGCAAA	0.158
AGTAGCCG	0.198
CATCGGAC	0.174
AGAATGCT	-0.168
ATTTCGGC	0.373
ACCATCAG	-0.101
GGATTCCC	-0.173
ATACGCTA	0.0126
ACGGACCG	0.193
AGTCCCAT	-0.173
ACCAATCA	0.0919
ATACCCAT	-0.0126
ATCACGGC	0.197
ATCTCCGA	0.36
GCCGGTGA	0.235
ATAAAAAC	0.305
CGTTCAGA	-0.0522
ACCCCGCA	-0.0654
CCAGATGC	-0.103

Sequence	PBM E-score
GCGGACAA	0.298
GCCGCGGA	0.386
CAATTGCG	-0.0249
ATGAACAA	0.154
AACGAACT	0.0561
GACCGGAA	0.232
CCGGACCG	0.353
GTCGGCAC	0.1
TCAGGGGA	-0.252
TCGATTAA	0.148
ACCCGGAC	0.055
CTCGGCTA	0.352
GCGCCGTA	0.247
CCCACAGA	-0.227
AGCTCGGC	0.316
CAGTGGAC	-0.0743
TCGGATAA	0.379
GAATATAA	0.085
CGGAACCA	0.338
ATCCGGAC	0.322
AACCGGCT	0.264
GATTGGGA	-0.133

Sequence	PBM E-score
AATTCCCG	0.272
TAGAAATA	0.126
GCCCATCC	-0.224
AGGAATAC	-0.0183
ACCCGAAT	0.104
TCTGCGAA	-0.186
CCGGCTCG	0.339
ACTTCATA	-0.0295
ATTATCCG	0.36
CGGCTTAG	0.213
TGGCTCAA	-0.0833
AGTGCACT	0.067
CTTCCAAA	0.0435
ATATAACG	0.255
GCTGTGCC	-0.0243
CAGAAGGA	-0.224
ATATATAA	0.339
ATCGGCAC	0.27
GGCCGGAC	0.294
CAAGAGGA	-0.0179
GCTGCACA	-0.159
AATTGACA	0.0558

Sequence	PBM E-score
ATTTCGTC	-0.0283
AATTTCCG	0.406
AGATCATC	0.0775
AATGTTCT	0.0086
CACTCCGC	-0.0284
AGGTGAAC	-0.112
AATCCGCA	0.101
CAACTCCG	0.197
GAGCCGGA	0.328
CCGGAACG	0.329
GCAGGGCA	-0.0295
AGTTCTAT	-0.0389
TAAACGGA	0.311
CTCTCCCA	-0.211
CATTCGGC	0.269
TCGCTGCA	-0.0505
AGCCGCGA	0.133
ATCTCTTC	0.0858
GCGGATTA	0.0175
GGCGCCAA	-0.0615
CCGCCGAA	0.313
